An excerpt weighted towards active compounds, which were near 31% of everything screened.
CYP2C19 activ: increases human CYP2C19 enzyme activity; P33261; recombinant CYP2C19, luciferin-H EGE luminescence; hits give high values; 0 = fully inhibited enzyme, 1 = untreated enzyme; activation factor at 5 µM; 96,000 tested, under 10 active; AID 1025;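 active = activation factor of at least 2 at 5 µM in the primary screen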;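 also: 0 = wells with 2.5 mM tranylcypromine and 1 = vehicle-only wells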
Target sequence (P33261 whole entry, looked up): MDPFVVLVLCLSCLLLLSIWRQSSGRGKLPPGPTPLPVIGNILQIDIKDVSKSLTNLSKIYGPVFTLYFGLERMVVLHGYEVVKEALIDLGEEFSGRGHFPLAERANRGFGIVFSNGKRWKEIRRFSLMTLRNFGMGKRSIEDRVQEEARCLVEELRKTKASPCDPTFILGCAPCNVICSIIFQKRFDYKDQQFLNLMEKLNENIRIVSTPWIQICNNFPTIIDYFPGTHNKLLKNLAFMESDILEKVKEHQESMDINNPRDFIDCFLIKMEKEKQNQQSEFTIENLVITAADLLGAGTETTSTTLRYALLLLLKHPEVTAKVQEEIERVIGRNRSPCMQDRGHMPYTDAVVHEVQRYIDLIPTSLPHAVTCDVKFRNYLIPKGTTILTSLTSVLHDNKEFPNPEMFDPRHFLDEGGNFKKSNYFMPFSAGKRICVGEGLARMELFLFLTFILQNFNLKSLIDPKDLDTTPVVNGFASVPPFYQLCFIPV
CYP2C9 inh: human CYP2C9 inhibition | inhibition, % at 5 µM | CYP2C9 Supersomes, luciferin-H conversion, luminescence | P11712 | AID 777 | 96,000 compounds, 20% hits;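 active = blocking of liver enzyme CYP2C9 beyond about 50% at 5 µM, limit read from the data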
CYP2C19 inhib: human CYP2C19 inhibition | 96,000 compounds, 21% hits | P33261 | inhibition, % at 5 µM | AID 778 | CYP2C19 Supersomes, luciferin-H EGE luminescence, 30 min;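 active = CYP2C19 inhibition above a set limit at 5 µM in the primary screen, cut at about 50% in these data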;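 also: plate controls were negative control wells for no effect and 2.5 mM tranylcypromine positive control for full effect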
CYP2C9 activ: increases human cytochrome P450 2C9 activity; P11712; recombinant CYP2C9, luciferin-H conversion, luminescence; hits give high values; factor 1 = untreated enzyme, 0 = blocked; activation factor at 5 µM; 96,000 compounds, 1.4% hits;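 active = activation factor of 2 or more for CYP2C9 at a 5 µM dose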;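 also: 0 = sulfaphenazole-blocked wells and 1 = vehicle-only wells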
PLAP activator: human PLAP activation | 96,000 compounds, 1.2% hits | AID 696 | purified PLAP enzyme, luminescent substrate read-out; hits give high values | P05187 | activation fold at 20 µM; in the data active = activation fold above about 2
Active calls of the source: *.

SMILES | CYP2C19 activ | CYP2C9 inh | CYP2C19 inhib | CYP2C9 activ | PLAP activator
Cc1ccc(F)c(NC(=O)C2CCCCC2C(=O)O)c1 (stereo not given) | 1 | -2 | -4 | 1 | 1
Cc1ccc2c(c1)[nH]c1c(=O)n(Cc3ccccn3)cnc12 | 0.8 | 9 | 21 | 0.9 | 0.8
COc1cc(-c2nc3oc4ccccc4c(=O)c3c(=O)n2Cc2ccco2)cc(OC)c1OC | 0.8 | 18 | 22 | 0.8 | 1.3
Cc1ccc(-c2c3c(=O)n(C)c(=O)n(C)c3cn2Cc2cccnc2)cc1 | 0.7 | 3 | 31 | 1 | 1.1
CCOC(=O)c1ccc(NC(=O)C2CCCN(S(=O)(=O)c3ccc(F)cc3)C2)cc1 (stereo not given) | 0.7 | 31 | 34 | 0.7 | 0.8
CN(C(=O)CSc1nnc(Cc2ccccc2F)n1N)C1CCS(=O)(=O)C1 (stereo not given) | 1.1 | -7 | -6 | 1.1 | 0.8
COc1ccc(COCC(O)CN2CC(C)OC(C)C2)cc1OC (stereo not given) | 1 | 14 | -1 | 0.9 | 1.1
O=C(NCCCN1CCN(c2cccc(Cl)c2)CC1)C1CCC(=O)N1Cc1ccccc1Cl (stereo not given) | 0.9 | 11 | 13 | 0.9 | 1.6
CC1CCC/C(=N\NC(=S)NCc2ccccc2)C1 (stereo not given) | 0.2 | 85* | 82* | 0.1 | 1
S=C(NCc1cccnc1)Nc1ccc(Cl)c(Cl)c1 | 0.1 | 98* | 92* | 0 | 1
COC(=O)c1ccc(NC(=O)CN2CCN(S(=O)(=O)c3cc(Cl)ccc3OC)CC2)cc1 | 0.1 | -174 | 95* | 2.7* | 1.4
COc1ccc(OC)c(CCNC(=O)CC2Oc3ccc(C)cc3NC2=O)c1 (stereo not given) | 0.8 | 16 | 21 | 0.8 | 0.9
Cc1ccc(S(=O)(=O)c2cc(N3CCOCC3)nc(-c3ccccc3)n2)cc1 | 1 | 6 | 3 | 0.9 | 1
O=C(Nc1ccccc1)Nc1cccc(Cl)c1 | 0.7 | -30 | 30 | 1.3 | 0.9
COC(=O)[C@H](CCSC)NC(=O)NC1CCN(Cc2ccccc2)CC1 | 1.2 | -8 | -23 | 1.1 | 1.7
Cc1nonc1NC(=O)c1ccc(Cl)c(S(=O)(=O)N2CCCCC2)c1 | 0.3 | -18 | 68* | 1.2 | 1.1
COc1ccc(OCCOC(=O)Nc2ccccc2)cc1 | 0.2 | 45 | 82* | 0.6 | 0.9
CS(=O)(=O)N1CCCC(C(=O)NCCCN2CCC(Cc3ccccc3)CC2)C1 (stereo not given) | 1.1 | -8 | -8 | 1.1 | 1.6
CCC(c1nnnn1CCc1ccccc1)N1CCN(c2ccc(OC)cc2)CC1 (stereo not given) | 0.7 | 25 | 30 | 0.8 | 1
CC(C)c1nc(NCC2CCCO2)c(C#N)c2c1COC(C)(C)C2 (stereo not given) | 0.5 | 82* | 54* | 0.2 | 1.2
COc1cc(S(=O)(=O)NC2CCCCC2C)ccc1Cl (stereo not given) | 0 | -82 | 97* | 1.8 | 0.8
COCCN(C(=O)COc1ccccc1)c1nnc(-c2cccnc2)s1 | 0.7 | 16 | 26 | 0.8 | 1
Cc1c(Br)c([N+](=O)[O-])nn1C(C)C(=O)N1CCCc2ccccc21 (stereo not given) | 0.4 | 41 | 58* | 0.6 | 1.1
CC(C)NC(=O)c1ccc2c(c1)S(=O)(=O)c1ccccc1C2=O | 1 | 14 | 5 | 0.9 | 0.9
N#Cc1c(C(F)(F)F)cc(-c2ccc(Cl)cc2)[nH]c1=O | 1 | 55* | 0 | 0.4 | 1.1
SMILES | CYP2C19 activ | CYP2C9 inh | CYP2C19 inhib | CYP2C9 activ | PLAP activator
O=c1c(/C=N/O)coc2ccc3ccccc3c12 | 1 | -96 | 0 | 2* | 0.9
COc1ccc(NC(=O)CSc2nncs2)cc1OC | 0.9 | 1 | 13 | 1 | 0.9
COc1ccccc1-c1noc(-c2ccccc2)n1 | 0.5 | 7 | 52* | 0.9 | 0.9
Cc1c(C(=O)Nc2nnc(C(F)(F)F)s2)oc2ccccc12 | 1 | 63* | -4 | 0.4 | 1.2
Cc1ccc(S(=O)(=O)N2CCCC2C(=O)Nc2nccs2)cc1 (stereo not given) | 0.4 | 61* | 60* | 0.4 | 1
COc1cc(C(=O)NC(=S)Nc2cccc(-c3cc4ccccc4oc3=O)c2)cc(OC)c1OC | 0.8 | 68* | 22 | 0.3 | 1.2
C/C=C(\C)c1nnc(NC(=O)c2ccco2)s1 | 1 | 12 | 3 | 0.9 | 0.8
Cc1cccc(-c2nnc(SCC#N)n2-c2ccccc2)c1 | 0.5 | 36 | 51* | 0.6 | 1.1

Compound activity: PubChem BioAssay, Sanford-Burnham Center for Chemical Genomics
